Measured values from paper PMC10668032, “Altered binding affinity of SIX1-Q177R correlates with enhanced WNT5A and WNT pathway effector expression in Wilms tumor”.
The full ranking holds about 33,000 sequences; the median of “e-score” is about -0.05, and the highest 2% start at about 0.38. The sample holds the highest values, similar sequences and a random draw of the others, so the mix is not that of the screen.

molecular target: T1, SIX1-Q177R homeodomain (human, UniProt Q15475 108-198, Q177R); assay: universal protein binding microarray; Universal all-10-mer PBM (8x60K, AMADID 030236), 300 nM GST-tagged protein, Alexa Fluor 488 anti-GST; buffer, salt, pH and temperature not stated (as in Berger); high values mean tight binding; settings: protein: ivt; tags: N-terminal GST; dsDNA, one strand shown
T1 sequence: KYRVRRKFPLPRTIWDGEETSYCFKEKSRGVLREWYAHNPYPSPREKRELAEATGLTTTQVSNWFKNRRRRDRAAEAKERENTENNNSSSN
In short: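 Homeodomains fused to GST were made by in vitro transcription/translation and measured by anti-GST western blot with a recombinant GST standard curve. At 300 nM final concentration, they were applied in duplicate to universal 'all 10-mer' protein binding microarrays (8×60K format).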

Sequence	binding signal [E-score]
TAACACAA	0.216 ± 0.0241
ACTATATC	0.178 ± 0.0197
ACCACACT	0.2703 ± 0.00247
CGGCGTCA	0.219 ± 0.00435
AGAGGTAT	0.221 ± 0.0344
GTGTGCCA	0.242 ± 0.0264
TGCCGACA	0.177 ± 0.00329
ATAGGGGG	0.259 ± 0.00343
CTAACCCC	0.223 ± 0.0193
ACACCAGT	0.48 ± 0.008
GAGGTATC	0.337 ± 0.00525
ACCCCGTC	0.178 ± 0.0222
TACTCCGA	0.211 ± 0.0155
CACGTGGG	0.16 ± 0.0172
ACCTTACC	0.155 ± 0.0397
TGTCGTAA	0.163 ± 0.00414
CACCTCCC	0.256 ± 0.00611
GTCTAACA	0.204 ± 0.0271
AGTGTTTC	0.299 ± 0.0238
AAGTGTTG	0.289 ± 0.02
AGGTGTAG	0.473 ± 0.00747
CATGACCC	0.218 ± 0.0214

Sequence	binding signal [E-score]
CGATGTAC	0.254 ± 0.0159
CCAAACAC	0.3825 ± 0.00157
GTGTTGAA	0.396 ± 0.00711
CGTGATCC	0.195 ± 0.0306
CCGTGATC	0.165 ± 0.0407
ACCTCACG	0.153 ± 0.0322
GGGGTATA	0.274 ± 0.0131
AAGGATCC	0.178 ± 0.0155
CAGAAGGG	0.157 ± 0.0162
GTGGTGTA	0.481 ± 0.00765
ACACGAGG	0.3796 ± 0.00182
ATCACACG	0.318 ± 0.0128
TGGACACA	0.252 ± 0.0644
GATCAACA	0.206 ± 0.00474
CACCAGTG	0.404 ± 0.0086
CACACCCA	0.382 ± 0.038
CGTGTCAC	0.462 ± 0.0133
ATGTGTAA	0.225 ± 0.00674
GCGGGGGA	0.157 ± 0.00972
TATATATA	0.181 ± 0.042
ACCTCGGA	0.175 ± 0.0387
ACGGGTAT	0.277 ± 0.00631

Sequence	binding signal [E-score]
ATATGGTG	0.245 ± 0.0104
TGACACCA	0.4915 ± 0.00377
ATACGCCA	0.151 ± 0.00585
TGATAACA	0.153 ± 0.0108
CGGGATAC	0.281 ± 0.0031
AACACCTA	0.444 ± 0.00846
CTTCACAC	0.278 ± 0.0221
CCCGGCCC	0.167 ± 0.00402
CGACACAC	0.345 ± 0.0318
CAGTGTAC	0.4035 ± 0.00271
CACTGCCG	0.26 ± 0.0036
GCCGACAC	0.422 ± 0.0235
AGGTGTCC	0.464 ± 0.0052
CACCACTG	0.342 ± 0.00325
CACCAACG	0.335 ± 0.0249
ACACCATG	0.4696 ± 0.00232
CACCACGA	0.28 ± 0.0196
ACACAAGG	0.155 ± 0.0571
AGGGATAC	0.165 ± 0.0372
AGGGGTAT	0.3 ± 0.0125
GGGGCGTA	0.159 ± 0.0113
CAGGAACA	0.259 ± 0.00612

Sequence	binding signal [E-score]
ACACCCGG	0.4824 ± 0.0027
AGTGCACA	0.171 ± 0.00742
CGTAGGTA	0.209 ± 0.00643
GTGACACA	0.333 ± 0.0417
ACCGCGAA	0.1607 ± 0.000856
AATGACCC	0.181 ± 0.0204
CACACTAA	0.204 ± 0.0117
CTGTACAC	0.41165 ± 0.000233
ACCCGCCA	0.152 ± 0.0278
ACACTGTA	0.3506 ± 0.0019
GAGACCCC	0.225 ± 0.0263
GTGTCGAA	0.448 ± 0.00926
CTTACACA	0.231 ± 0.0061
CACTCTCC	0.192 ± 0.0425
ACTCCGCG	0.22 ± 0.00707
GACTCCTC	0.166 ± 0.0214
CCTCAACA	0.204 ± 0.0178
AACACCTC	0.456 ± 0.0111
CACCCCCA	0.368 ± 0.0341
GATCCCGC	0.185 ± 0.0357
GCGGACAC	0.406 ± 0.0139
AGCCGGTG	0.282 ± 0.011

Sequence	binding signal [E-score]
ACACACAG	0.269 ± 0.0266
AAGAGTTA	0.172 ± 0.0103
ACACACTG	0.248 ± 0.0191
TACTCCCA	0.16 ± 0.038
AGAACCCC	0.182 ± 0.0559
CACTCGAG	0.172 ± 0.0369
ATCCCCCG	0.266 ± 0.0176
CACCTTTC	0.195 ± 0.00584
ACTCAACA	0.172 ± 0.00693
AATAGGGG	0.171 ± 0.0238
CCCACTCC	0.159 ± 0.0222
GTCACGAC	0.164 ± 0.0297
CACCGGTG	0.418 ± 0.0109
CAGGCAGG	0.186 ± 0.0165
AATACACA	0.188 ± 0.0145
CCCACGGA	0.161 ± 0.00447
ATCCACTC	0.203 ± 0.0237
GTATCAAC	0.256 ± 0.0174
CCCTGAGG	0.177 ± 0.00892
AACAGGTG	0.327 ± 0.0196
GACACGGC	0.427 ± 0.0135
